Screens from PubChem BioAssay.
Neddyl block: inhibitors of human cullin neddylation; P61081+Q13564; TR-FRET cullin neddylation, biochemical; calls only at 25 µM; 0.58% of 360,000 active; in the data active = inhibition above about 36%
KLK7 zymogen act: activates the human kallikrein-7 zymogen; P49862; purified proKLK7, EDANS-DABCYL substrate fluorescence; 100% is mature enzyme control, 0% vehicle; activation, % at 7 µM; 0.9% of 370,000 active;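 active = activation above the mean of all tested compounds plus 3 SD, computed per campaign excluding outliers beyond control limits, cut at about 13% in these data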
Rin1-Abl PPI inh: blocks binding of human Rin1 to Abl. TR-FRET Rin1/Abl binding, biochemical. inhibition, % at 7.35 µM. 0.4% of 360,000 active. AID 588664; in the data active = inhibition above about 5%, passing the limit was not always enough
Target sequence (P00519 whole entry, looked up): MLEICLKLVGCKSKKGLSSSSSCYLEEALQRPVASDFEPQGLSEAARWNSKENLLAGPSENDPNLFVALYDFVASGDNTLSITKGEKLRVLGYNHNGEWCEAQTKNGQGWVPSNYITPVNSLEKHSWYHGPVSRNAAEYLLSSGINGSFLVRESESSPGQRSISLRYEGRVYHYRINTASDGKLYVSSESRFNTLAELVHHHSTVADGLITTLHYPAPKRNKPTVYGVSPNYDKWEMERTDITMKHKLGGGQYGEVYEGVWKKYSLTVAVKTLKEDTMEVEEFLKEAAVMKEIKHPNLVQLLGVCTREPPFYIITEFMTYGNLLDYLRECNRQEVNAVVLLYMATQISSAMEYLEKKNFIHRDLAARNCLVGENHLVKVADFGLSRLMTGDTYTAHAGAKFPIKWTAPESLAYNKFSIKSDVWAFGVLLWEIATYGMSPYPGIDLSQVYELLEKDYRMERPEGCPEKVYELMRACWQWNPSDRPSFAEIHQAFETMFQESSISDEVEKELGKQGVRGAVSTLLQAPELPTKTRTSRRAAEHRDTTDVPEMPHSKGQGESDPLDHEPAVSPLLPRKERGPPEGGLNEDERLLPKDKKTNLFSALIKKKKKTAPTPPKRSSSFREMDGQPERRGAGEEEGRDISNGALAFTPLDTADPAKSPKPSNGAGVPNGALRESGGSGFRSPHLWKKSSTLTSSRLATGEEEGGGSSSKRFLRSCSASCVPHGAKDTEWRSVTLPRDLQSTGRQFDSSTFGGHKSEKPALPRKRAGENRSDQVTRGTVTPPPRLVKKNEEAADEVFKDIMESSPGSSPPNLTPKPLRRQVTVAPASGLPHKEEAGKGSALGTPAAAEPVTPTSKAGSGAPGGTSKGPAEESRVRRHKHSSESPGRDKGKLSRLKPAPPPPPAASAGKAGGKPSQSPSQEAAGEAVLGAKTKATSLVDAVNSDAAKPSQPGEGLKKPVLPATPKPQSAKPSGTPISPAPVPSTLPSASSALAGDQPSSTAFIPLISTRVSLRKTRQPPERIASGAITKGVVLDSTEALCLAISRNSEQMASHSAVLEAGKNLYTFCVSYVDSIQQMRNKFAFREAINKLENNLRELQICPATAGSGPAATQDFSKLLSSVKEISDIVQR
Target sequence (Q13671 whole entry, looked up): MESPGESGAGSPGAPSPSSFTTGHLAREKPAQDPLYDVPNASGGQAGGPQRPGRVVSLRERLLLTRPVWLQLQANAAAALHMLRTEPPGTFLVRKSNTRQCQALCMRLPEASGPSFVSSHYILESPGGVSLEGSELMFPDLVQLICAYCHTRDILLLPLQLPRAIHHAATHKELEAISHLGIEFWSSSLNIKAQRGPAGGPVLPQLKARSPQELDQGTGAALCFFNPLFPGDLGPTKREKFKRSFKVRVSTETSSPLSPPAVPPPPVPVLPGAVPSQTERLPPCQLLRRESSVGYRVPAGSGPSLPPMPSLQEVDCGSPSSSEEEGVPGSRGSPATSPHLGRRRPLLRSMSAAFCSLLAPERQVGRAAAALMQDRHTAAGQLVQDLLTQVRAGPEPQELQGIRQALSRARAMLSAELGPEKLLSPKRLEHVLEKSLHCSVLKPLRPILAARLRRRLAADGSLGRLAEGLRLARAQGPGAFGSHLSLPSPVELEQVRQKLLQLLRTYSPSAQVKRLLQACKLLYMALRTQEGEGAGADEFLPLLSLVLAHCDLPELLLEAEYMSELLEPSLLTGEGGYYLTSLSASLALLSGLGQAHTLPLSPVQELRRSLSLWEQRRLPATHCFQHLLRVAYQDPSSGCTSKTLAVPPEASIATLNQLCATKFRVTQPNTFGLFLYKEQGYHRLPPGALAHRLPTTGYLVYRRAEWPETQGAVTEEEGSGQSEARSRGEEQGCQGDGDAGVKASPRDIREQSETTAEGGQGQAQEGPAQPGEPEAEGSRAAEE
LEDGF integ inh: blocks HIV-1 LEDGF/p75-dependent DNA integration. TR-FRET IN-LEDGF/p75 DNA integration, Eu/Cy5. inhibition, % at 3.7 µM. 0.64% of 370,000 active. AID 743269;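 active = inhibition above the screen-wide mean plus 3 SD, cut at about 13% in these data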;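 also: signal is the Cy5 over europium emission ratio at 671 and 618 nm; 0% = plate median of compound wells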
MBD2 DNA inh: MBD2-methylated oligo binding inhibition; inhibition, % at 4.4 µM; Q9UBB5; 0.31% of 370,000 active; TR-FRET, MBD2 binding to methylated oligonucleotide; in the data active = inhibition above about 13%
UHRF1 MBD2 ctr: blocks human UHRF1 binding to methylated DNA; Q96T88; UHRF1 binding to methylated oligo, TR-FRET; inhibition, % at 4.4 µM; 0.75% of 370,000 active; AID 687016; in the data active = inhibition above about 21%;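 also: UHRF1 SRA domain binding a hemimethylated CpG hairpin DNA probe; 0% = median of test compound wells and 100% = reference inhibitor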
KLK7 act conf: proKLK7 activation, confirmation. shares compounds with KLK7 zymogen act. purified proKLK7, EDANS-DABCYL substrate fluorescence; scaled: vehicle 0, mature enzyme 100. activation, % at 7 µM. 68% of 3,200 active. AID 686949;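 active = activation, as change over the incubation, above the mean of all tested compounds plus 3 SD, cut at about 13% in these data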
EDANS interfere: fluorescence interference counter-screen for KLK7 activators | shares compounds with KLK7 zymogen act | EDANS-DABCYL substrate fluorescence interference, no enzyme, 4 h; solvent 0%, active enzyme control 100% | activation, % at 7 µM | 80% of 3,200 active | AID 686952;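 active = activation above the all-compound mean plus 3 SD, ignoring values outside control-based bounds, cut at about 4.8% in these data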;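 also: value is the 4 h activation minus the activation read at time zero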
EDANS interf: optically interferes with EDANS-DABCYL fluorescence, kallikrein-7 activator counter-screen. shares compounds with KLK7 zymogen act. EDANS-DABCYL peptide fluorescence interference, no enzyme. EC50, µM. 20% of 250 active. AID 720493;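 active = compounds that raise the fluorescence signal in this interference counterscreen, with EC50 at or below 10 µM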;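 also: intact quenched peptide substrate alone read at 355 nm excitation and 520 nm emission; signal is fluorescence gain from T0 to T4 after four hours at room temperature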
An asterisk follows results filed as active; i = inactive; nt = no result given; + = active, no number. Shown are actives, neighbours in structure and some others; about 3.1% of the full set was active somewhere.

SMILES	Neddyl block	KLK7 zymogen act	Rin1-Abl PPI inh	LEDGF integ inh	MBD2 DNA inh	UHRF1 MBD2 ctr	KLK7 act conf	EDANS interfere	others
COC(=O)CNC(=O)CN1c2cccc3cccc(c23)S1(=O)=O	nt	23.4*	-2.5	-1.7	6.9	0.0	17.0*	17.5*
CN(C)[C@@H]1CCN(c2ccc3c(c2)O[C@H]2CCN(C2)S3(=O)=O)C1	nt	0.0	nt	4.3	1.4	0.7	nt	nt
Cn1c(=O)cc2c3c(c(N4CCCCC4)ccc31)C(=O)c1ccccc1-2	i	0.0	-11.0	-4.0	-7.8	2.2	nt	nt
COCCCNC(=O)c1ccc2nc3ccccc3c(=O)n2c1	nt	30.8*	-3.0	3.6	-8.3	-6.3	60.0*	67.9*
O=C(Oc1ccc2ccc(=O)oc2c1)c1cccs1	nt	580.8*	-0.8	0.4	-1.2	-3.5	788.9*	771.1*
Nc1ccc(-c2nc3ncccc3o2)c(O)c1	nt	21.0*	9.8	-4.4	0.4	-15.1	22.1*	20.9*
O=C(N[C@H](CO)Cc1ccccc1)[C@H]1O[C@@H](n2ccc(=O)[nH]c2=O)[C@H](O)[C@@H]1O	i	0.0	4.3	-0.7	-2.7	-1.5	nt	nt
CCNC(=O)c1cc2c(c(-c3cccc(-c4cc5ccccc5o4)c3)n1)[C@H](CCO)N(C(=O)NC(C)C)C2	i	-1.0	nt	-0.6	3.3	-1.4	nt	nt
Cc1ccccc1C1N=C2Oc3ccccc3C=C2C(=O)N1 (configuration not stated)	nt	35.0*	2.0	1.0	-7.0	-0.8	72.0*	72.6*
CCOc1ccc(-c2cc(C(=O)NCCCN3CCOCC3)c3ccccc3n2)cc1	nt	18.4*	5.0	2.7	-3.4	-0.2	6.1	9.6*
N#Cc1nc(-c2ccc(F)cc2)oc1N1CCN(C(=O)c2ccco2)CC1	i	-0.3	-4.5	0.8	1.4	-1.6	nt	nt
CCC1(O)C(=O)OCc2c1cc1n(c2=O)Cc2cc3cc(O)ccc3nc2-1 (configuration not stated)	i	63.9*	-7.8	0.5	-7.0	-0.7	74.1*	76.8*
Cc1cccn2c(=O)c(/C=C(\C#N)C(N)=O)c(N3CCN(Cc4ccc5c(c4)OCO5)CC3)nc12	i	15.1*	5.0	-3.6	-4.6	-3.4	2.7	3.5
O=C(Nc1ccccc1)N1c2ccccc2SC1c1ccco1 (configuration not stated)	nt	0.3	nt	2.0	1.1	3.7	nt	nt
CCOC(=O)CSc1nnc(NC(=O)CCc2ccccc2)s1	i	0.5	3.3	0.5	-2.0	-1.1	nt	nt
O=C(c1cc2c(s1)-c1ccccc1OC2)N1CCCC1	i	73.9*	0.4	0.8	3.6	-1.9	61.7*	68.8*
CCN1C(=O)/C(=C2\SC(=S)N(CCCOC)C2=O)c2ccccc21	i	19.7*	-0.3	6.0	-3.9	-0.5	0.6	1.0
COc1cccc(CN(C)C(=O)c2ccc(Oc3ccccc3)cc2)c1OC	i	-0.7	-1.9	-3.5	2.4	3.0	nt	nt
CC(NC(=O)OC(C)(C)C)C(=O)Oc1ccc2ccc(=O)oc2c1 (configuration not stated)	nt	89.4*	-1.5	-0.5	9.8	5.2	466.5*	445.2*
COCCCNC(=S)N(CCO)Cc1cc2cc3c(cc2[nH]c1=O)OCCO3	i	2.5	-2.0	-5.2	-1.4	1.9	nt	nt
Cc1nnc(NC(=O)CN2CCN(Cc3ccc(F)cc3Cl)CC2)s1	i	-1.2	0.3	3.9	0.5	1.5	nt	nt
CC(C)CCNC(=O)c1cc(-c2ccco2)nc2ccccc12	nt	12.8*	-0.1	2.7	-3.9	2.2	-32.2	-60.2
CCOC(=O)/C=C1\NC(C)(C)Cc2cc(OC)c(OC)cc21	i	5.6	6.3	3.4	-5.0	-0.4	nt	nt
COc1ccc(CN2C/C(=C/C3=CCCCC3)N(C(=O)OCc3ccccc3)C2=N)c(OC)c1	nt	1.1	nt	6.4	-2.8	-3.0	nt	nt
O=C(NCCCN1CCCC1)c1ccc2c(c1)N(Cc1ccccc1)CCS2	nt	51.0*	-4.8	-6.0	-1.5	0.5	-15.7	-13.4
SMILES	Neddyl block	KLK7 zymogen act	Rin1-Abl PPI inh	LEDGF integ inh	MBD2 DNA inh	UHRF1 MBD2 ctr	KLK7 act conf	EDANS interfere	others
Cc1ccc2c(c1)COc1c3ccc(C(=O)N[C@@H](C)CO)cc3nn1-2	+	14.0*	-1.4	1.1	-3.1	-6.8	7.4	3.6
CCCc1cc(NCCN(C)C)n2c(nc3ccccc32)c1C#N	nt	57.1*	-3.5	-2.1	-1.6	3.5	20.1*	6.5*	EDANS interf=>69.5
COc1cccc(C(=O)Oc2ccc3ccc(=O)oc3c2)c1	nt	93.5*	-0.2	-4.3	2.4	3.1	616.3*	656.0*
COc1ccc(OC)c(S(=O)(=O)NCC2CCN(C(=O)C(=O)c3cccs3)CC2)c1	nt	0.0	nt	-3.9	3.0	2.9	nt	nt
COc1cccc(C(=O)NC2CCNCC2)c1	i	0.6	1.1	-2.1	3.4	2.0	nt	nt
Cn1c(-c2ccc(C=O)s2)nc2ccccc21	nt	47.7*	-3.1	1.9	1.3	-3.1	52.3*	55.6*
Brc1ccc2cccnc2c1	i	0.0	-2.4	-2.0	1.4	2.1	nt	nt
O=C(CNc1cccc(F)c1)N1CCc2ccccc2C1	i	-0.2	-1.9	2.6	1.0	-1.2	nt	nt
CCC1NC(C(=O)O)Cc2c1[nH]c1ccccc21 (configuration not stated)	nt	35.7*	-1.5	-6.0	0.8	-1.7	10.7	9.8*
CCOc1ccc(/C=C/C(=O)Nc2ccc(C(N)=O)cc2)cc1OC	nt	42.5*	-5.3	1.8	1.8	-2.2	85.0*	94.2*
CC(=O)CC[C@@H]1CC[C@]2(CCCN(C(=O)C3CCCC3)C2)O1	nt	-0.5	nt	-1.6	6.3	3.6	nt	nt
Cc1cc(C)nc(SCC(=O)Nc2ccc(S(=O)(=O)Nc3ncccn3)cc2)n1	i	0.8	-0.9	0.1	-1.9	-1.5	nt	nt
CCCCOC(=O)Oc1ccc2c(=O)c(Oc3cccc(C)c3)coc2c1	nt	43.0*	-1.4	1.1	-5.9	-1.7	84.6*	65.5*	EDANS interf=8.22*
O=C(NC1CCCCN(Cc2cccc(C(F)(F)F)c2)C1=O)c1ccc(COc2ccccc2)cc1 (configuration not stated)	nt	0.6	nt	0.2	0.7	-2.3	nt	nt
CN(C)c1cccc(C(=O)OCC(=O)Nc2ccccc2Cl)c1	nt	0.4	0.8	-6.1	7.4	6.5	nt	nt
